# Source: ChEMBL document CHEMBL3988442, “University of Dundee, Small-Polar-MMV Screening Library” (2021)
# Hit rate of the full screen: of about 67,000 compounds, about 300 (0.45%) showed an effect of 50% or more. The entries come from a sample that favours strong results as a whole.
# Molecular target: Polyketide synthase Pks13 (Mycobacterium tuberculosis (strain ATCC 25618 / H37Rv)) (UniProt I6X8D2)
# Assay: Mycobacterium tuberculosis Polyketide synthase 13 Thioesterase (PKS13)
# Type: functional
# Parameters: scale not given: in the data most compounds retested in dose-response had high values
# Details: 30 µM
# Sequence of Polyketide synthase Pks13 (Mycobacterium tuberculosis (strain ATCC 25618 / H37Rv)) (I6X8D2 whole entry): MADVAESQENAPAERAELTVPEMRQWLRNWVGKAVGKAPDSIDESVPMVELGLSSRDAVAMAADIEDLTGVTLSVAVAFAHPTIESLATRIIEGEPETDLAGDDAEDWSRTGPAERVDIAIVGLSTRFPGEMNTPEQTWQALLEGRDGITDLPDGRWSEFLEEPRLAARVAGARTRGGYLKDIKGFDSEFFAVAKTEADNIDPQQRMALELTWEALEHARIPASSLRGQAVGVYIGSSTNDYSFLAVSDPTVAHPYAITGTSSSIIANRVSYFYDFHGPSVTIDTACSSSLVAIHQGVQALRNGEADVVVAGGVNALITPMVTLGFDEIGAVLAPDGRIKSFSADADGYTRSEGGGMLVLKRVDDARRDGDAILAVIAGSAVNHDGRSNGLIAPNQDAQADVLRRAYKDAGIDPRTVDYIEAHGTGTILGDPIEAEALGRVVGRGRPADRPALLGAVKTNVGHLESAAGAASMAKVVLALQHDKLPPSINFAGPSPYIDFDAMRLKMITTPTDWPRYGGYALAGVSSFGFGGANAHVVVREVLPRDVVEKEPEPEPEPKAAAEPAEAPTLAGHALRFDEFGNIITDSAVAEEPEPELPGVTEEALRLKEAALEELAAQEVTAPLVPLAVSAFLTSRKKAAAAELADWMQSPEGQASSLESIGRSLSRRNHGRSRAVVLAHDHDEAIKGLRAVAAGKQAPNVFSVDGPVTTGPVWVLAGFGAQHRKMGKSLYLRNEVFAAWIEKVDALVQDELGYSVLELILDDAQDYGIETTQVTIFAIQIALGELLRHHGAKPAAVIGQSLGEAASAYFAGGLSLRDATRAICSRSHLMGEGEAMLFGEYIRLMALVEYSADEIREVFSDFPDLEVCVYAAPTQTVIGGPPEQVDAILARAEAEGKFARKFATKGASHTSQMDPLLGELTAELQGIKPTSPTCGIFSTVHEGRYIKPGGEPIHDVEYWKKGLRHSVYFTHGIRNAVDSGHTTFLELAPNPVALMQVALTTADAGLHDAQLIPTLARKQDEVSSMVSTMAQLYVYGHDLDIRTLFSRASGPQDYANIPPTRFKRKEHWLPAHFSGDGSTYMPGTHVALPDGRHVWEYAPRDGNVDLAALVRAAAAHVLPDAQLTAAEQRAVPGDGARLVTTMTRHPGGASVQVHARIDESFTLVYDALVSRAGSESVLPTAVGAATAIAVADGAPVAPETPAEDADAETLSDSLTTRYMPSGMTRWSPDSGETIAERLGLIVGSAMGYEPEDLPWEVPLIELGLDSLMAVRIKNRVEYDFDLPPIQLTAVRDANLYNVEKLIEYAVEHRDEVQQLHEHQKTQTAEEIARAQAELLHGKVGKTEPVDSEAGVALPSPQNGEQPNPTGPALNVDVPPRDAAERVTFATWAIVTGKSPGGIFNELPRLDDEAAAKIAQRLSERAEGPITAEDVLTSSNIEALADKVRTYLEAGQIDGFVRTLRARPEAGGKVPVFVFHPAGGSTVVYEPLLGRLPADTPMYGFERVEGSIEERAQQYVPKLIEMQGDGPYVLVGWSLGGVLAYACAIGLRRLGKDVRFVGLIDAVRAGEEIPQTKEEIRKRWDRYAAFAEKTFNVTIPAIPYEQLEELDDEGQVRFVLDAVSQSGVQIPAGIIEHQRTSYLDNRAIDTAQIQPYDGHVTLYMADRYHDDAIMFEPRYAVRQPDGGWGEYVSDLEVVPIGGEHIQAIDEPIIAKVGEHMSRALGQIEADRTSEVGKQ
row,SMILES,Percent Effect [%]
1,CC(C)N(C)C[C@H]1C[C@@H]2CN(Cc3ccco3)C[C@@H]2O1,-28.7
2,CCOC(=O)[C@@H]1[C@@H](c2ccccc2)CN2CCN(C(=O)N(C)C)C[C@H]12,-2.04
3,Fc1cnc(N2C[C@@H](OCC3CCOCC3)[C@H]3OCCC[C@H]32)nc1,-17.1
4,O=C(C1CCC1)N1C[C@@H]2CC[C@H](C1)N(S(=O)(=O)c1ccccc1)C2,-44.5
5,NC(=O)c1ccccc1-n1cc(-c2cccc(C(=O)O)c2)cn1,61.5
6,CC(C)C(C)N1Cc2cccc(NCC(=O)N(C)C)c2C1 (stereo not given),-6.55
7,c1cnn(CCCO[C@@H]2CC[C@H]3[C@H]2OCCN3CC2CC2)c1,-15.8
8,CCNc1nc(-c2cccnc2)c(-c2ccnc(NS(C)(=O)=O)n2)s1,17.5
9,CC(C)(C)C(=O)N1CCC(n2nc(-c3ccco3)ccc2=O)CC1,125
10,CC(=O)N1CCC(c2cc(C(F)(F)F)nc3nccn23)CC1,57.5
11,O=c1[nH]c(NCCO)nc2c1C1(CCCCC1)Cc1ccccc1-2,-23
12,CC(C)(C)Nc1nc(-c2cccnc2)c(-c2ccnc(NCCO)n2)s1,121
13,COc1ccccc1N1CCC(CNCc2cccc(C#N)c2)C1 (stereo not given),14.1
14,CC(NC(=O)NC1CC1)c1nc(-c2ccccc2)cs1 (stereo not given),-2.19
15,O=C([C@H]1COC[C@H]2CN(C3CCOCC3)C[C@H]21)N1CCCCO1,-4.79
16,CS(=O)(=O)c1ccc(-c2nc(C(=O)N3CCCC3)n3ccccc23)cc1,74.1
17,Nc1nccnc1CC1CCCN(Cc2c[nH]c3ccccc23)C1 (stereo not given),15.3
18,Cc1nc(COC[C@@H]2CC[C@H]3[C@H](CCN3c3ncccn3)O2)cs1,-28.4
19,CC(C)c1n[nH]c(C(=O)Nc2ccccn2)c1Br,-9.25
20,CCS(=O)(=O)N1CC[C@H]2O[C@H](c3nnc(C)o3)CC[C@H]21,-8.23
21,CCOc1cccc(CNc2cncc(-n3cccn3)n2)c1,-63.1
22,CC(C)c1nnc(NC(=O)CSCc2cc(=O)n3ccccc3n2)s1,-12.4
23,CCCn1c(N2CCCCC2)nc2c(C)nn(C)c2c1=O,14
24,Cc1cc(C(=O)NCCN2CCC(C)CC2)nn1C(C)(C)C,-8.5
25,Cc1cccc(OC2CCN(c3nccnc3C#N)CC2)n1,85.3
26,CC(=O)N1C[C@H]2CN(CC3CC3)C(=O)[C@H]2C1,-18.6
27,Cc1cc(C(=O)N2C[C@@H]3OCCN(CCN4CCCC4)[C@@H]3C2)c(C)o1,-5.69
28,CN(Cc1ccncc1)C1CCC[C@@H]2CN(c3ncccn3)C[C@H]12 (stereo not given in full),-25.8

row,SMILES,Percent Effect [%]
1,NC(=O)c1cc(C2CC2)nc2ccc(F)cc12,87.8
2,CC1(c2[nH]ncc2C(N)=O)CCN(c2ncccn2)CC1,-9.79
3,N#Cc1cccc(N2CCC(CO)(CCCc3ccccc3)CC2)n1,67.6
4,CC1(C)Cc2ccccc2-c2nc(NCCCO)[nH]c(=O)c21,62.7
5,CCc1n[nH]c(C2CN(C(=O)c3nc(C)n4ccccc34)CCO2)n1 (stereo not given),83
6,CCN(Cc1nc2c(cnn2C)c(=O)[nH]1)c1ccc(F)cc1,-7.87
7,Cc1nc(COC[C@@]23CCC[C@@H]2CN(CC2CCOCC2)C3)cs1,-23.1
8,O[C@]12CCNC[C@H]1CN(c1ccnc3ccccc13)CC2,-11.7
9,Cc1cccc(-c2ccc(C(=O)NCCN(C)C3CC3)c(=O)[nH]2)c1,-29.9
10,CC(=O)c1ccc(N2CCCC(CO)(CCc3ccccc3)C2)nc1 (stereo not given),55.1
11,CCN1CCN(C(=O)c2cnc3c(cnn3C3CCCC3)c2)CC1,2.83
12,Cc1cc(CN2CC[C@@H]3[C@@H](CCC(=O)N3CCc3c[nH]cn3)C2)oc1C,-32.9
13,O=C(c1ccc(-n2ccnc2)cc1)N1CCCC1,-36.5
14,CCOCC1CCCN(C(=O)NCc2ccc(-c3ccn[nH]3)cc2)C1 (stereo not given),56.4
15,COc1cccc(N2CCN(C(=O)C(O)c3cccc(Cl)c3)CC2=O)c1 (stereo not given),-13.9
16,Cc1csc(CNc2nc3c(s2)c(C)nn3C)n1,24
17,CCOC1CCN(CCc2nc(-c3cccc(Cl)c3)no2)CC1,8.68
18,CCS(=O)(=O)NC[C@]12COC[C@H]1CN(Cc1cccc(OC)c1)C2,-39.6
19,O=C(C1CCCCC1)N1C[C@H]2CNC[C@H]2C1,-22.2
20,Fc1ccc(CN2CCO[C@H]3[C@H](OCCN4CCCC4)CC[C@@H]32)cc1,-7.44
21,CN1CCCC1c1ccnc(C(=O)N(C)C2CCCCC2)c1 (stereo not given),5.64
22,O=c1ccc2c(n1Cc1ccncc1)CCN(Cc1ccoc1)CC2,6.04
23,CN(C)c1ccc(CN2C[C@H]3CC[C@@H]2CN(C2CCOCC2)C3)cn1,-33
24,CCN(CC)[C@@H]1CN(Cc2cnn(C)c2)[C@@H]2COC[C@H]12,-19.3
25,COc1ncccc1CN1C[C@H]2CCN(C(C)C)C[C@H]2C1,8.32
26,CC(C)OCc1ncn2c1CN(Cc1ccc(F)cc1)CCC2,-26.5
27,Cc1nc(C(=O)N(C)CC(F)(F)C(F)(F)F)c2ccccn12,132
